Giardia kill: Giardia lamblia killing | Giardia lamblia trophozoite viability | activity change, % at 7.66 µM, hits read low | 0.15% of 340,000 active | AID 540267; in the data active means activity change below about -80%; inconclusive means between about -30% and that limit;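 further: parasites exposed to compound for two days anaerobically before the ATP read; on the % scale 0 is the no-effect control and ±100 the full control effect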
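Luminescent ATP signal served as the viability read-out, measured 15-30 min after adding ATP detection reagent to trophozoites that had been incubated with compounds for 48 hrs at 37 deg C anaerobically at 100 cells/well.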
MCF10A rerep: DNA re-replication induction in MCF 10a cells; 2.9% of 350,000 active; MCF 10A DNA re-replication, Hoechst nuclear intensity, 48 h; AID 624296; Potency, µM (highest dose often 46.1 µM), inactives show top-dose activity, positive = re-replication, actives largely listed as activators; further: potency means the concentration at half of the fitted maximal effect; % of control where 0% means no effect; nearly all actives have a fitted effect of over 50% in size
KB-V1 cytotox: KB-V1 MDR subline cytotoxicity; KB-V1 MDR cells viability, CellTiter-Glo, 72 h; Potency, µM (highest dose often 46.1 µM), hits mostly cytotoxic; AID 1347076; 3.4% of 400,000 active; further: potency means the concentration at half of the fitted maximal effect; on the % scale 0 is the no-effect control and ±100 the full control effect; nearly all actives have a fitted effect of over 60% in size
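KB-V1 cells (P-gp-expressing MDR subline of KB-3-1) in phenol-red-free DMEM with 10% FBS were exposed to library compounds over a concentration series for 72 h at 37 degrees C. Viability read by CellTiter-Glo luminescence; concentration-effect curves fitted after normalization.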
KB-3-1 cytotox: KB-3-1 parental cell cytotoxicity; AID 1347075; KB-3-1 viability, CellTiter-Glo ATP luminescence, 72 h; 1.4% of 400,000 active; Potency, µM (series often up to 46.1 µM), most hits filed as cytotoxic; further: potency means the concentration at half of the fitted maximal effect; on the % scale 0 is the no-effect control and ±100 the full control effect; nearly all actives have a fitted effect of over 60% in size
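Multi-concentration cytotoxicity screen in KB-3-1 cells grown in DMEM lacking phenol red with 10% FBS. After 72 h at 37 °C with compound, ATP-dependent luminescence was recorded.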
SW480 rereplic: inducers of DNA re-replication in SW480 colon cancer cells | SW480 DNA re-replication, Hoechst DNA content imaging, 48 h | Potency, µM (top dose mostly 46.1 µM), for the others: at the top dose re-replication activation, most hits filed as activators | 1.8% of 340,000 active | AID 624297; further: potency means the concentration at half of the fitted maximal effect; % of control where 0% means no effect; nearly all actives have a fitted effect of over 55% in size
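DNA re-replication was detected as more nuclei of elevated Hoechst intensity after 48 hr exposure to compound (23 nL pinned per well of 250 cells).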
ASM inhibitor: human S-ASM enzyme inhibition | Potency, µM (highest dose often 57.5 µM), for inactives: at the top dose activity change, negative = inhibition, hits mostly inhibitors | 0.006% of 340,000 active | placental ASM, HMU-PC fluorogenic substrate, 60 min; further: potency means the concentration at half of the fitted maximal effect
Target sequence (P17405 47-631 limits assumed): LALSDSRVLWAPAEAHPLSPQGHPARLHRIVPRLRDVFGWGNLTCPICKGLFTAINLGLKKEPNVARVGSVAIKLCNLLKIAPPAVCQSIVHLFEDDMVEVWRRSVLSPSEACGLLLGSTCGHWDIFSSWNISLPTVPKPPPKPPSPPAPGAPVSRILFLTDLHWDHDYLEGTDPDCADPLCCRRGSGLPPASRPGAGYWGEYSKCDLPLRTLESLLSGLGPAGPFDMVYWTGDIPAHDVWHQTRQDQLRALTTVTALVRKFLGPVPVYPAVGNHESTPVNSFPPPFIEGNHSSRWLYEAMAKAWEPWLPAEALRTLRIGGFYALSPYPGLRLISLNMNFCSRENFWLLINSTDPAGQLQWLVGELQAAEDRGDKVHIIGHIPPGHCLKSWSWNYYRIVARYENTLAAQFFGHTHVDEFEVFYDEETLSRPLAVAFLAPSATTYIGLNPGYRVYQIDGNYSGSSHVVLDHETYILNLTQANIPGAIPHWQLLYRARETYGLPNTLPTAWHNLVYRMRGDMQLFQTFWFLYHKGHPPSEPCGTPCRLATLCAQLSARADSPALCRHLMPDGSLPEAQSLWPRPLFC
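Steps: dispense placental human ASM, pin compound, wait 10 min at room temperature, add HMU-PC0 substrate at 9 uM final, incubate 60 min at 37 °C, add stop solution raising pH to 10, read fluorescence.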
An asterisk follows results filed as active; i = inactive; ? = inconclusive; . = not tested or not shown; ! = not active in a repeat; [ ] = dose if it differs, or a comment. Shown are actives, neighbours in structure and some others; about 6.9% of the full set was active somewhere. Unless noted, the call rests on the fitted dose curve; in most records, active means well fitted curve in the direction sought with a large enough effect; inconclusive means small, poorly fitted or top-dose-only effect, or another doubt; inactive means no such curve, though single readings can be large; an effect the other way counts as inactive or inconclusive.

SMILES	Giardia kill	MCF10A rerep	KB-V1 cytotox	KB-3-1 cytotox	SW480 rereplic	ASM inhibitor
COc1ccccc1CC(=O)N1CCN(c2cccc(C(F)(F)F)c2)CC1	-15	5%	12µM*	i	-3%	-4%
CC(=O)c1ccc(NC(=O)COc2ccccc2-c2nc(C)no2)cc1	.	.	i	i	.	.
COc1ccccc1NC(=S)N(Cc1ccco1)Cc1cc2ccc(C)c(C)c2[nH]c1=O	-17	?	1.8µM*	0.92µM*	?	-4%
Cc1ccc(S(=O)(=O)Nc2ccc3c(c2)nc2n3CCN(Cc3ccccc3)C2)cc1	-10	-1%	16µM*	i	1%	12%
COc1cc2c(cc1OC)CN(C(=O)CCOc1ccccc1C)CC2	-14	?	16µM*	?	?	-4%
CO[C@H]1[C@@H](OC(N)=O)[C@H](O)[C@@H](Oc2ccc3c(O)c(NC(=O)c4ccc(O)c(CC=C(C)C)c4)c(=O)oc3c2C)OC1(C)C	.	-1%[20.6 µM]	.	.	0%[20.6 µM]	.
CCNc1nc(C23CC4CC(CC(C4)C2)C3)cs1	-15	23µM*	i	i	?	0%
Cc1ccc(-c2nc(CSCC(=O)Nc3cc(C)on3)c(C)o2)cc1	-13	1%	23µM*	i	-13%	2%
O=C(Nc1ccc(N2CCOCC2)cc1)c1ccc([N+](=O)[O-])o1	-85*	4.6µM*	?	i	1.3µM*	-3%
Cc1ccc(C)c(Cn2c(SCC(=O)NCc3ccccc3)nc3ccccc32)c1	.	.	i	i	.	.
CCCCn1cnc2c(=O)[nH]c(N)nc21	-1	.	i	i	.	.
Cn1/c(=N/NC(=O)c2ccccc2F)sc2ccccc21	-3	0%	i	i	-8%	-1%
CCn1c(SC(C)C(=O)Nc2ccc(C)cc2)nnc1-c1ccccc1 (centres undefined)	.	.	i	i	.	.
COc1ccc(-c2cc(C(N)=O)nc(N3CCCCCC3)n2)cc1	0	18%	?	i	-1%	27%
COc1cc(CN(C)Cc2cc(=O)n3ccsc3n2)ccc1OC(F)F	-4	-4%	13µM*	i	?	6%
CCc1cccc(NC(=O)c2ccc3c(=O)n4nc(Nc5ccccc5OC)sc4nc3c2)c1	.	.	i	?	.	.
COc1ccc(/C=C/c2cc(C(=O)O)c3ccccc3n2)cc1	-93*	5%	?	?	?	i
CCOC(=O)c1ccc(CC2S/C(=C(\C#N)C(C)=O)NC2=O)cc1 (centres undefined)	9	?	i	?	-2%	2%
O=C(c1ccco1)N(CCC(c1ccccc1)c1ccco1)Cc1ccc(F)cc1 (centres undefined)	4	10µM*	7.3µM*	i	?	-4%
O=C(COc1ccc(F)cc1)NCC(c1ccc(Cl)cc1)N1CCCCC1 (centres undefined)	.	.	i	i	.	.
OC(c1cc(-c2ccc(C(F)(F)F)cc2)nc(C(F)(F)F)c1)C1CCCCN1 (centres undefined)	-3	23µM*	i	i	?	-21%
CC1CCC(NC(=O)C2CCN(c3nc4ccccc4s3)CC2)CC1 (centres undefined)	3	17%	7.3µM*	?	-10%	2%
Cc1ccc(-n2c(N)c(S(=O)(=O)c3ccccc3)c3nc4ccccc4nc32)cc1	-17	-13%	i	i	-20%	i
Cc1ccc(NC(=O)Cn2c(=O)n(Cc3nc(C)no3)c(=O)c3cc4c(cc32)OCO4)cc1	.	.	i	i	.	.
Cc1c(C(=O)NCCN2CCCC(O)C2)oc2c(F)cccc12 (centres undefined)	14	-20%	i	i	3%	0%
SMILES	Giardia kill	MCF10A rerep	KB-V1 cytotox	KB-3-1 cytotox	SW480 rereplic	ASM inhibitor
O=C(N/N=C/c1ccccc1F)C(=O)N1CCCCCC1	13	-14%	i	i	-19%	0%
CN1CCN(CCCN2c3ccccc3Sc3ccc(Cl)cc32)CC1	3	12µM*	16µM*!	?	38%	-8%
Cn1c(=O)n(C)c2cc(NC(=O)CCl)ccc21	7	18µM*	16µM*	4.6µM*	?	2%
COC(=O)c1ccc(C(=O)NC2CCCc3c2cnn3-c2cc(F)cc(F)c2)nc1 (centres undefined)	4	2.9µM*	10µM*	?	6.5µM*	-7%
Cc1ccc(OCCCCn2nnc3sc4c(c3c2=O)CCC(C)C4)cc1 (centres undefined)	.	.	i	i	.	.
Cc1ccc(N2C(=O)CN(Cc3cccs3)C2=S)cc1C	11	-1%	i	i	6%	-3%
O=C(N/N=C/c1cccs1)c1n[nH]c2c1CCCC2	-8	?	?	?	?	-1%
CN(C)C(=O)[C@H]1C[C@H]1[C@@H](O)[C@H](CO)NC(=O)[C@H](COCc1ccccc1)NC(=O)OC(C)(C)C	8	2%	i	i	8%	9%
CC(C)c1ccccc1OCC(=O)NCC(c1cccs1)N1CCOCC1 (centres undefined)	-11	2%	18µM*	i	-5%	-5%
COc1ccc(F)cc1CSc1nnnn1-c1ccc(O)cc1	-1	13%	16µM*	i	10%	-1%
CNC(=O)c1sc(N2N=C3/C(=C\c4ccccc4)CCCC3C2c2ccccc2)nc1C (centres undefined)	-3	?	.	.	8.2µM*	162%
CCN(CC(=O)Nc1ccc2c(c1)OCCO2)S(=O)(=O)c1ccc(C)cc1	-8	13%	16µM*	i	-4%	0%
CC(=O)Nc1cccc(-c2ccnc3c2CC(C(=O)NCc2cccnc2)O3)c1 (centres undefined)	.	.	i	?	.	.
CC(C)CNC1CS(=O)(=O)CC1O (centres undefined)	-15	2%	i	i	-14%	6%
CCc1noc(C)c1C(=O)N1CC(C)OC(C)C1 (centres undefined)	3	1%	i	i	-5%	-1%
COC(=O)c1c(NC(=O)c2cc(=O)c3cc(C)cc(C)c3o2)sc2c1CCC2	.	.	i	i	.	.
CC(C)COc1ccc(-c2nnc(-c3ccco3)o2)cc1	-1	-178%[0.0737 µM]	i	i	?	-1%
Cn1c(=O)n(CCc2ccccc2)c(=O)c2c1nc1n2CCCN1CCc1ccccc1	10	21µM*	23µM*	i	?	?
COC(=O)[C@@]1(Cc2ccc(OC)cc2)[C@H]2c3cc(C(=O)N4CCCC4)n(CCN4CCOCC4)c3C[C@H]2CN1C(=O)c1ccccc1	.	.	?	i	.	.
Cc1cc(C)cc(NC(=O)CSc2nnc(COc3ccccc3Cl)o2)c1	.	.	?	i	.	.

High-throughput results: PubChem, National Center for Advancing Translational Sciences (NCATS)
